Laboratory results taken from paper PMC7862700, “An all-to-all approach to the identification of sequence-specific readers for epigenetic DNA modifications on cytosine”.

Legend:
Experiment in all cases: DAPPL (digital affinity profiling via proximity ligation, sequencing); 10 mM Tris-HCl pH 7.5, 50 mM NaCl, 1 mM DTT, 4% glycerol, room temperature, 30 min; GST-TFs on glutathione beads, 16-mer random dsDNA library, 0.1% formaldehyde crosslink after washing; high values mean tight binding
FEV = molecular target: T1, FEV (Homo sapiens, UniProt Q99581 1-238); conditions: protein: recombinant; tags: N-terminal GST; dsDNA, one strand shown
T1 sequence: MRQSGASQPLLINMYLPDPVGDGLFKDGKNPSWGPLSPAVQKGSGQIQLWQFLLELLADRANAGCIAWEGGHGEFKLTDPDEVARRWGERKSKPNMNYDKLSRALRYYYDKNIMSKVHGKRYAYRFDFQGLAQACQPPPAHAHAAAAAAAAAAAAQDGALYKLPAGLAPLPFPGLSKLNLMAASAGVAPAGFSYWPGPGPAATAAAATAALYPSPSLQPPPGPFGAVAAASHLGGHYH
Method in brief: (§1)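 Binding signal is each hexamer's read frequency for a factor divided by its frequency in the tag-only sample. The factors were GST-fused human transcription factors from yeast, captured on glutathione beads, DNA-barcoded and pooled with that sample. Pools were incubated with 200 nmole of a random double-stranded 16-mer DNA library in Tris/NaCl/DTT/glycerol buffer at room temperature for 30 min, then washed, crosslinked with 0.1% formaldehyde, proximity-ligated with BsaI/T4 ligase (1 h, 37 °C), PCR-amplified and sequenced on an Illumina NextSeq500.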

ETV5 = ETV5 (Homo sapiens, UniProt P41161 1-510); conditions: protein: recombinant; tags: N-terminal GST; dsDNA, one strand shown
Method in brief: as §1

HSF1 = HSF1 (Homo sapiens, UniProt Q00613 1-529); conditions: protein: recombinant; tags: N-terminal GST; chain copies: 3; dsDNA, one strand shown
Method in brief: as §1

SPIC = molecular target: T2, SPIC (Homo sapiens, UniProt Q8N5J4 1-248); conditions: protein: recombinant; tags: N-terminal GST; dsDNA, one strand shown
T2 sequence: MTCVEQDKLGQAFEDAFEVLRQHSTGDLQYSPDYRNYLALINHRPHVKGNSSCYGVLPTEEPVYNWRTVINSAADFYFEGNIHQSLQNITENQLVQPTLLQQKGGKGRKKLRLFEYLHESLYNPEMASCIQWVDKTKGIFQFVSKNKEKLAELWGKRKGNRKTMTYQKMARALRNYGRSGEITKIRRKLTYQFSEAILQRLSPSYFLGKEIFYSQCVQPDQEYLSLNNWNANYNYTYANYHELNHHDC
Method in brief: as §1

ELF4 = ELF4 (Homo sapiens, UniProt Q99607 1-663); conditions: protein: recombinant; tags: N-terminal GST; dsDNA, one strand shown
Method in brief: as §1

ELK4 = molecular target: T3, ELK4 (Homo sapiens, UniProt P28324-2 1-405); conditions: protein: recombinant; tags: N-terminal GST; dsDNA, one strand shown
T3 sequence: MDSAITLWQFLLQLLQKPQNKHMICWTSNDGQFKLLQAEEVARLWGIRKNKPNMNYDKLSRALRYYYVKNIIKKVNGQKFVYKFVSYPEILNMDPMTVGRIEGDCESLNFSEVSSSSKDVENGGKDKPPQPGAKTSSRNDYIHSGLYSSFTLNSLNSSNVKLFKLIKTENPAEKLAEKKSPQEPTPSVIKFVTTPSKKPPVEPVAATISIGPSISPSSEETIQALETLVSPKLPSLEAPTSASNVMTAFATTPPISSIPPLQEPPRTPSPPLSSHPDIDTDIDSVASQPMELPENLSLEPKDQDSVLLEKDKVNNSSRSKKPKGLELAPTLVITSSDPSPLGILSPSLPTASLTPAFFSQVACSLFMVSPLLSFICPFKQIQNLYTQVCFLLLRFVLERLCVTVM
Method in brief: as §1

ELF3 = molecular target: T4, ELF3 (Homo sapiens, UniProt P78545 1-371); conditions: protein: recombinant; tags: N-terminal GST; dsDNA, one strand shown
T4 sequence: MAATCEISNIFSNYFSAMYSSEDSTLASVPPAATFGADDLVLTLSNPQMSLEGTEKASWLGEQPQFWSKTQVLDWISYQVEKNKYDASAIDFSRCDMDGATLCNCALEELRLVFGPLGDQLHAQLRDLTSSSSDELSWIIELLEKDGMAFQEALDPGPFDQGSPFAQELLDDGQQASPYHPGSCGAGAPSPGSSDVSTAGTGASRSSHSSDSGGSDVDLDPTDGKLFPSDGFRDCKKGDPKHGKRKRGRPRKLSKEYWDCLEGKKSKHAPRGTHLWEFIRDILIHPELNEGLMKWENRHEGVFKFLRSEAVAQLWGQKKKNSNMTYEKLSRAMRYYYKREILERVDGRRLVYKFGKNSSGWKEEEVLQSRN
Method in brief: as §1

CRX = CRX (Homo sapiens, UniProt O43186 1-299); conditions: protein: recombinant; tags: N-terminal GST; dsDNA, one strand shown
Method in brief: as §1

ETV1 = ETV1 (Homo sapiens, UniProt P50549 1-477); conditions: protein: recombinant; tags: N-terminal GST; dsDNA, one strand shown
Method in brief: as §1

ERF = molecular target: T5, ERF (Homo sapiens, UniProt P50548 1-548); conditions: protein: recombinant; tags: N-terminal GST; dsDNA, one strand shown
T5 sequence: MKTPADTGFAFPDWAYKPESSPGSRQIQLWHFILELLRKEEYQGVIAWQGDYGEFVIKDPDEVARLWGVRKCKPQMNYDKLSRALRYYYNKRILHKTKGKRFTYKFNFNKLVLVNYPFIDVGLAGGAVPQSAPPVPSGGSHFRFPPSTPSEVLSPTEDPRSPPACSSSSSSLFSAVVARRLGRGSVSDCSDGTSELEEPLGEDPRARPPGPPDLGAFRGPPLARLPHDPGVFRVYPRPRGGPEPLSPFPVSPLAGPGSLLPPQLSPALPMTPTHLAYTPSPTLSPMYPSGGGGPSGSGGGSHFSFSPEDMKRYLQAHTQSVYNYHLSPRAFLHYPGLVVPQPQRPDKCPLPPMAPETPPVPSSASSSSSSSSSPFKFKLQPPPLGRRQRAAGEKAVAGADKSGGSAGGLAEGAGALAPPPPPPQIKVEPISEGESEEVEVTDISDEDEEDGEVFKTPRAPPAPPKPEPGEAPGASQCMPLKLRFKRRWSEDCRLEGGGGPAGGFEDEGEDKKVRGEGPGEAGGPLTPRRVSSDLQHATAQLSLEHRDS
Method in brief: as §1

ETV3L = molecular target: T6, ETV3L (Homo sapiens, UniProt Q6ZN32 1-361); conditions: protein: recombinant; tags: N-terminal GST; dsDNA, one strand shown
T6 sequence: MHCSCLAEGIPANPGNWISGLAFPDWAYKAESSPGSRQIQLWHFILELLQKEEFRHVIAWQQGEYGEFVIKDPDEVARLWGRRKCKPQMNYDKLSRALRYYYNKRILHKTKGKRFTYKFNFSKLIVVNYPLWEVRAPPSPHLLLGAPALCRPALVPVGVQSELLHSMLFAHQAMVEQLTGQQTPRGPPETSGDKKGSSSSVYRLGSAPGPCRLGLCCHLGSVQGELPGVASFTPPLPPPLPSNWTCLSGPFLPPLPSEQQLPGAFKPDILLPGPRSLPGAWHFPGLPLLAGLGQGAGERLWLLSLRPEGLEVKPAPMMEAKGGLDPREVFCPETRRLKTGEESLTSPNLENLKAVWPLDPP
Method in brief: as §1

ETS2 = molecular target: T7, ETS2 (Homo sapiens, UniProt P15036 1-469); conditions: protein: recombinant; tags: N-terminal GST; dsDNA, one strand shown
T7 sequence: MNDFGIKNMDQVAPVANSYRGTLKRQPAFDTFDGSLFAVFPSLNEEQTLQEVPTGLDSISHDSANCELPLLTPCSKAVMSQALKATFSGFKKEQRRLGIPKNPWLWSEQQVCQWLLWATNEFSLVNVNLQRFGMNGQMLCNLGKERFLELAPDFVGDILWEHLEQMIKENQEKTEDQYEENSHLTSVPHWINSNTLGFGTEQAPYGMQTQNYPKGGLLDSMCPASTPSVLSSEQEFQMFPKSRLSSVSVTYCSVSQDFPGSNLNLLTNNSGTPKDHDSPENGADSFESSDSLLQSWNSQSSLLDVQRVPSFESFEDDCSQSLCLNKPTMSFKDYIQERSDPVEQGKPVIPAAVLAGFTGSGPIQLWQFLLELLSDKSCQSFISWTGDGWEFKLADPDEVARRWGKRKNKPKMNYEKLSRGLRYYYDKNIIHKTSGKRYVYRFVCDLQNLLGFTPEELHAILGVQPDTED
Method in brief: as §1

ETV7 = molecular target: T8, ETV7 (Homo sapiens, UniProt Q9Y603 1-341); conditions: protein: recombinant; tags: N-terminal GST; dsDNA, one strand shown
T8 sequence: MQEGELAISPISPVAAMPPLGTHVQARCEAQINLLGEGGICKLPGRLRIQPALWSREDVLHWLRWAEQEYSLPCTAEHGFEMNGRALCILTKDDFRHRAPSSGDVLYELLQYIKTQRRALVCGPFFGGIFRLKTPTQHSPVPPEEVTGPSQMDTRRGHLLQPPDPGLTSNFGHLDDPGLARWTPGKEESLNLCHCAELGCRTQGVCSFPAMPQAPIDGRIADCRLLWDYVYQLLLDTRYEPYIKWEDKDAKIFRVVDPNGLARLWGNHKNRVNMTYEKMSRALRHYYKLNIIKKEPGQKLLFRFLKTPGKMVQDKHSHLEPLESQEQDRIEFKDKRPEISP
Method in brief: as §1

ELF5 = molecular target: T9, ELF5 (Homo sapiens, UniProt Q9UKW6-2 1-255); conditions: protein: recombinant; tags: N-terminal GST; dsDNA, one strand shown
T9 sequence: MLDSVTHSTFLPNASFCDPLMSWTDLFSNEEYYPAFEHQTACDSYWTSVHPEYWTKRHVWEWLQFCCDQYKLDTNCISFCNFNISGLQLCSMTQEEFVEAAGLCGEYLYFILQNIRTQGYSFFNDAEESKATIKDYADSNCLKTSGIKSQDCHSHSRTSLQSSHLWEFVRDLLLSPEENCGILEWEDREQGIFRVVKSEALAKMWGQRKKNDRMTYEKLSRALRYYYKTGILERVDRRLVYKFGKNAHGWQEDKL
Method in brief: as §1

ETV3 = molecular target: T10, ETV3 (Homo sapiens, UniProt P41162-2 1-143); conditions: protein: recombinant; tags: N-terminal GST; dsDNA, one strand shown
T10 sequence: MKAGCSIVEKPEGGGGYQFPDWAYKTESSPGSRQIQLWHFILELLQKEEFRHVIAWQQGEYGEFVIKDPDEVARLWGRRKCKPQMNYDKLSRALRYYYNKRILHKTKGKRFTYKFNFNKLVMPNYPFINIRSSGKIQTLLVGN
Method in brief: as §1

ETV6 = ETV6 (Homo sapiens, UniProt P41212 1-452); conditions: protein: recombinant; tags: N-terminal GST; dsDNA, one strand shown
Method in brief: as §1

SPDEF = molecular target: T11, SPDEF (Homo sapiens, UniProt O95238 1-335); conditions: protein: recombinant; tags: N-terminal GST; dsDNA, one strand shown
T11 sequence: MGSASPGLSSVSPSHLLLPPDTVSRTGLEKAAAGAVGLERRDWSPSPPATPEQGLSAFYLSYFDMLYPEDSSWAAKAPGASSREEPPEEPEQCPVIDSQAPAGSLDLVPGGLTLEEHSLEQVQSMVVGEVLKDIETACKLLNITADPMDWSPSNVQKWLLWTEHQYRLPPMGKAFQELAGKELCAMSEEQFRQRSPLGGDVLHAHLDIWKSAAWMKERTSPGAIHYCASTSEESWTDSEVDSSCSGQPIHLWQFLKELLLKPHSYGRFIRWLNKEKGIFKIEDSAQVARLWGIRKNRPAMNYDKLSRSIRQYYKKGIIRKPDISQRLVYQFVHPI
Method in brief: as §1

Sequence of CRX (O43186 whole entry): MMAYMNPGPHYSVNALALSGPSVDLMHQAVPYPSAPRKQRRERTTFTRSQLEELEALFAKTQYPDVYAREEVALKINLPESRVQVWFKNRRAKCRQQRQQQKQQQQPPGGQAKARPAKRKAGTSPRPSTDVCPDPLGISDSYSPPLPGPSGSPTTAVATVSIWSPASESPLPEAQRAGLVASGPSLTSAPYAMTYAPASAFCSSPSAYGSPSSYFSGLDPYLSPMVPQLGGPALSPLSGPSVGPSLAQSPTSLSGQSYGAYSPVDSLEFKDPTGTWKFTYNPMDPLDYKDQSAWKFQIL
Sequence of ETV5 (P41161 whole entry): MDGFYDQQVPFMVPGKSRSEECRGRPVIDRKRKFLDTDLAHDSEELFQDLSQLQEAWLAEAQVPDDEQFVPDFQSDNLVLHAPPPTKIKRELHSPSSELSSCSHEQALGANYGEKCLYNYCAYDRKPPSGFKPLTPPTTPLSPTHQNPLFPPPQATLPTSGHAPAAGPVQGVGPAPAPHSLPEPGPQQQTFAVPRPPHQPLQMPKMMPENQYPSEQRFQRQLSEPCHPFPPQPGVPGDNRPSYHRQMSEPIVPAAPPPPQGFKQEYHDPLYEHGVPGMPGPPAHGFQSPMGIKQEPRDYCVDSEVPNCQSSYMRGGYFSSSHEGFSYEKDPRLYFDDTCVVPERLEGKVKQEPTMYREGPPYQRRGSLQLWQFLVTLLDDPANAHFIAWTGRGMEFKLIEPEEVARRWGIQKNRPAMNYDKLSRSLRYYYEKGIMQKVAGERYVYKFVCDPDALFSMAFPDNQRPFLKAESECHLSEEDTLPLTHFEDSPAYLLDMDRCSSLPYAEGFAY
Sequence of ETV6 (P41212 whole entry): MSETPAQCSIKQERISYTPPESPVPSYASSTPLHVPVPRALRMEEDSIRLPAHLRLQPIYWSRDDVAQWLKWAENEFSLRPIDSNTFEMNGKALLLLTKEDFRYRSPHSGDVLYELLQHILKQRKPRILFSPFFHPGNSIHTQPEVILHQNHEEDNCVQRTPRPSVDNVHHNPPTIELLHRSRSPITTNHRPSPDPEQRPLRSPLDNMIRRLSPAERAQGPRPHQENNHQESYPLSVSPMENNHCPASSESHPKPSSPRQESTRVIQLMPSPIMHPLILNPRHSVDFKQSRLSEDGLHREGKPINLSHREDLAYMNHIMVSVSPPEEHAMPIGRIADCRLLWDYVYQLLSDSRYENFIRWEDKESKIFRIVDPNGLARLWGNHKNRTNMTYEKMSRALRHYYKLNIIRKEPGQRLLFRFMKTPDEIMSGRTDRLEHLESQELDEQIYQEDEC
Sequence of HSF1 (Q00613 whole entry): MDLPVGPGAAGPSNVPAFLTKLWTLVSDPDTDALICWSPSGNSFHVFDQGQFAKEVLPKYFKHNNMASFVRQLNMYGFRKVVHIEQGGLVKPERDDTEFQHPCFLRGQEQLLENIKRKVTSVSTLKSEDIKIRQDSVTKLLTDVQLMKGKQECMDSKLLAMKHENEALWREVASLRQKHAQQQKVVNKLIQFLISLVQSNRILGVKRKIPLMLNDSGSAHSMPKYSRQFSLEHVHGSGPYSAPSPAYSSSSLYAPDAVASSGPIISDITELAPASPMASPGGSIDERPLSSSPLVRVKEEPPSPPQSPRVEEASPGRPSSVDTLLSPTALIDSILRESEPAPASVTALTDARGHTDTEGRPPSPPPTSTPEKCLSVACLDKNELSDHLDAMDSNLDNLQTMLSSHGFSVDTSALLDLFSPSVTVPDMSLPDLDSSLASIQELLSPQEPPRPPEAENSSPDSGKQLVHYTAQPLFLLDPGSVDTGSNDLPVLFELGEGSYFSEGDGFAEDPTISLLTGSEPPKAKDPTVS
Sequence of ELF4 (Q99607 whole entry): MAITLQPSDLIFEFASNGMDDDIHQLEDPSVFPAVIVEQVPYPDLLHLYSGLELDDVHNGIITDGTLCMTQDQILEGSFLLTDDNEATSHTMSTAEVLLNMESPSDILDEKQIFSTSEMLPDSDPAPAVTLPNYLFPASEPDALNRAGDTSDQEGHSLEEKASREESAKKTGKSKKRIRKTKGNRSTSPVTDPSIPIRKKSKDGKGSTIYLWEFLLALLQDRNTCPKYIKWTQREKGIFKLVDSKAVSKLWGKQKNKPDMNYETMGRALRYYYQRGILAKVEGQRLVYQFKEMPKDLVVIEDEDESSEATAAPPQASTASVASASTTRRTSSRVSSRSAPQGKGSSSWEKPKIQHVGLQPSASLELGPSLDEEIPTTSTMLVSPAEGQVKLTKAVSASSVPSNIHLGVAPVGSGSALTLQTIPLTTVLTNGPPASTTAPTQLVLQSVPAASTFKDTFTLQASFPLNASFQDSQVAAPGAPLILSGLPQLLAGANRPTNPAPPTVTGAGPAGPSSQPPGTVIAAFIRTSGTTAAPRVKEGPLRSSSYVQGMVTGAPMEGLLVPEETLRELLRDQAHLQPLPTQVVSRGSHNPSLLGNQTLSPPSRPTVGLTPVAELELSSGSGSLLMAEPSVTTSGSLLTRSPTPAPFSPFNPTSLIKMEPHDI
Sequence of ETV1 (P50549 whole entry): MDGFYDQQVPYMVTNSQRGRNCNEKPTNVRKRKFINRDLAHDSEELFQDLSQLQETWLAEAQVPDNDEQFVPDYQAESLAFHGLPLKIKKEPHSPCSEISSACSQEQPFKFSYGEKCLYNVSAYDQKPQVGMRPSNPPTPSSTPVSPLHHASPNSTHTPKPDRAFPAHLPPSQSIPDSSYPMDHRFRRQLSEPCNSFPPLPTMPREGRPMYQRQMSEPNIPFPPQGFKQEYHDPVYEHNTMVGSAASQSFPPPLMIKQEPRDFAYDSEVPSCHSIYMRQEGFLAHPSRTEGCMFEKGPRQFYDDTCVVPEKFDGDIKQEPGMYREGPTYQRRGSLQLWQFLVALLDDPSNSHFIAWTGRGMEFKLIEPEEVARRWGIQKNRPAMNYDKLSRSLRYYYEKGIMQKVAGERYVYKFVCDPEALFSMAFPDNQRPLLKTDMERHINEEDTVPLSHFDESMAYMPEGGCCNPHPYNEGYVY

Sequence	binding signal (FEV)	binding signal (ETV5)	binding signal (HSF1)	binding signal (SPIC)	binding signal (ELF4)	binding signal (ELK4)	binding signal (ELF3)	binding signal (CRX)	binding signal (ETV1)	binding signal (ERF)	binding signal (ETV3L)	binding signal (ETS2)	binding signal (ETV7)	binding signal (ELF5)	binding signal (ETV3)	binding signal (ETV6)	binding signal (SPDEF)
ATAAAG	1.04 fold enrichment (6-mer frequency, TF over GST control)	1.03 fold enrichment (6-mer frequency, TF over GST control)	1.27 fold enrichment (6-mer frequency, TF over GST control)	1.09 fold enrichment (6-mer frequency, TF over GST control)	1.08 fold enrichment (6-mer frequency, TF over GST control)	1.16 fold enrichment (6-mer frequency, TF over GST control)	1.02 fold enrichment (6-mer frequency, TF over GST control)	1.53 fold enrichment (6-mer frequency, TF over GST control)	1.04 fold enrichment (6-mer frequency, TF over GST control)	1.02 fold enrichment (6-mer frequency, TF over GST control)	1.01 fold enrichment (6-mer frequency, TF over GST control)	1 fold enrichment (6-mer frequency, TF over GST control)	1.09 fold enrichment (6-mer frequency, TF over GST control)	1.03 fold enrichment (6-mer frequency, TF over GST control)	1.05 fold enrichment (6-mer frequency, TF over GST control)	1.03 fold enrichment (6-mer frequency, TF over GST control)	–
AATCGA	–	1.05 fold enrichment (6-mer frequency, TF over GST control)	1.38 fold enrichment (6-mer frequency, TF over GST control)	1.11 fold enrichment (6-mer frequency, TF over GST control)	1.03 fold enrichment (6-mer frequency, TF over GST control)	1.03 fold enrichment (6-mer frequency, TF over GST control)	1.11 fold enrichment (6-mer frequency, TF over GST control)	1.2 fold enrichment (6-mer frequency, TF over GST control)	–	–	1.04 fold enrichment (6-mer frequency, TF over GST control)	–	1.08 fold enrichment (6-mer frequency, TF over GST control)	–	1.07 fold enrichment (6-mer frequency, TF over GST control)	1.01 fold enrichment (6-mer frequency, TF over GST control)	–
GCTTTT	1.07 fold enrichment (6-mer frequency, TF over GST control)	1.09 fold enrichment (6-mer frequency, TF over GST control)	1.12 fold enrichment (6-mer frequency, TF over GST control)	1.12 fold enrichment (6-mer frequency, TF over GST control)	1.18 fold enrichment (6-mer frequency, TF over GST control)	1.17 fold enrichment (6-mer frequency, TF over GST control)	1.14 fold enrichment (6-mer frequency, TF over GST control)	1.32 fold enrichment (6-mer frequency, TF over GST control)	1.1 fold enrichment (6-mer frequency, TF over GST control)	1.16 fold enrichment (6-mer frequency, TF over GST control)	1.12 fold enrichment (6-mer frequency, TF over GST control)	1.17 fold enrichment (6-mer frequency, TF over GST control)	1.21 fold enrichment (6-mer frequency, TF over GST control)	1.06 fold enrichment (6-mer frequency, TF over GST control)	1.15 fold enrichment (6-mer frequency, TF over GST control)	1.22 fold enrichment (6-mer frequency, TF over GST control)	1.09 fold enrichment (6-mer frequency, TF over GST control)
